According to PubChem BioAssay AID1259354 (Paczesny and Yang Labs, IUPUI and University of Michigan, 2018):
Values joined by “and” are separate entries in the source; they are usually repeats but may differ in a detail not shown here. Identical values can stand only once. The campaign covered roughly 78,000 compounds. About 1,800 (2.3%) were called active. Roughly 27% stayed inconclusive and do not appear here. The sample holds actives, similar compounds and a random draw of the others, so the mix is not that of the screen. Rule as the data show it: active = inhibition above about 30%; inconclusive = mostly about 10% to 28%; inactive = weaker than that.

Biological target: Interleukin-1 receptor-like 1 (Homo sapiens) (UniProt Q01638)
Sequence (Q01638 whole entry, looked up): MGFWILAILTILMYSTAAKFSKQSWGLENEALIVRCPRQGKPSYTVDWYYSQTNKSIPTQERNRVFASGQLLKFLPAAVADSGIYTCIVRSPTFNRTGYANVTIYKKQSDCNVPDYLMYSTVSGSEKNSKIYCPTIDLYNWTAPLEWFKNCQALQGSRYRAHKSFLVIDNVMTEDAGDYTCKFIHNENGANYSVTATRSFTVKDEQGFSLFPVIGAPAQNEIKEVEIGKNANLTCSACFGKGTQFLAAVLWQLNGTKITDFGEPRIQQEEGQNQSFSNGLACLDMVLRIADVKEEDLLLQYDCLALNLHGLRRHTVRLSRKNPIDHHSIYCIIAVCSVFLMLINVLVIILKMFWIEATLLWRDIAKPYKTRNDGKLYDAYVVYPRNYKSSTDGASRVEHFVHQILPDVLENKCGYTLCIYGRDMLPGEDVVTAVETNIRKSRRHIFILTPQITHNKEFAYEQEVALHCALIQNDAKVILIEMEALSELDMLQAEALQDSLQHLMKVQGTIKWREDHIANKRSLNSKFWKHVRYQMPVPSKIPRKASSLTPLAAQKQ
Test: blocks human ST2 binding to IL-33, primary screen, biochemical, AlphaLISA (AID 1259354)
Conditions: AlphaLISA ST2-Fc/biotin-IL-33 interaction, 1 h; at 17 µM, active compounds read high

| Structure (SMILES) | inhibition |
| --- | --- |
| O=C(c1cscn1)N1CCCC(CCc2ccccc2C(F)(F)F)C1 (stereo not drawn) | inactive |
| CCCc1nc(CN(C)C(=O)c2c(O)cccc2O)no1 | inactive |
| COc1ccc(C2=NN3COc4ccc(Cl)cc4C3C2)cc1 (stereo not drawn) | inactive |
| CC1CCCC(C)N1C(=O)c1cccc2c1-c1ccccc1C2=O (stereo not drawn) | inactive |
| CN(C)c1ccc(/C=C\c2nc3ccccc3c(=O)n2-c2ccc(C(=O)O)cc2)cc1 | inactive |
| Cc1ccc(Sc2c(C)nn(C(=O)c3ccc([N+](=O)[O-])cc3)c2C)cc1 | 60% (active) |
| O=C1CCCc2oc3c(Cl)cc(NS(=O)(=O)c4cccc5ccccc45)cc3c21 | inactive |
| Cc1ccccc1-c1cc(O)c2c(c1)CN(C(=O)C1C=CCN1)CCO2 (stereo not drawn) | inactive |
| O=C(Nc1ccccc1-c1ccccc1)c1ccccc1[N+](=O)[O-] | inactive |
| OCc1ccc(CN2CCC(n3cc(C4CCCCC4)nn3)CC2)o1 | inactive |
| Cc1cc(/C=C2/C(=O)NC(=O)N(C)C2=O)c(C)n1-c1ccc(Cl)c(Cl)c1 | 34% (active) |
| O=C(CN1C(=O)C2CCCCN2C(=O)c2ccccc21)NCC1CCCO1 (stereo not drawn) | inactive |
| CCOC(=O)c1c(C)[nH]c(C(=O)NC(C)c2cnn(-c3ccccc3C)c2C)c1C (stereo not drawn) | inactive |
| CC(C)c1ccc(-c2nc(N3CCCCC3)nc3n[nH]c(N)c23)cc1 | inactive |
| CCOc1cc(/C=C2\C(=O)NC(=O)N(c3ccc(Br)cc3)C2=O)ccc1O | inactive |
| O=S(=O)(c1ccc(Oc2ccc(Cl)cc2)cc1)c1ccc(Oc2ccc(Cl)cc2)cc1 | inactive |
| Nc1ccc(Oc2ccc(Cl)cc2)cc1 | 37% (active) |
| O=C(CN1CCCN(Cc2ccccc2)S1(=O)=O)NCCc1ccccc1 | inactive |
| O=[N+]([O-])c1cccc(S(=O)(=O)Nc2cccnc2Cl)c1 | inactive |
| CN1C(N)=NC(=O)/C1=C/c1cc(Br)c(O)c(Br)c1 | inactive |
| Cc1c(Cl)c([N+](=O)[O-])nn1CCCC(=O)Nc1cc(Cl)ccc1Cl | inactive |
| Cc1nn(C(=O)c2cccs2)c(C)c1Sc1ccccc1 | inactive |

| Structure (SMILES) | inhibition |
| --- | --- |
| CN(C)CCCn1c(-c2ccc(Cl)cc2)csc1=Nc1ccccc1 | 63% (active) and 45% (active) |
| CSCCNC(=O)CC1C(=O)NCCN1Cc1ccccc1 (stereo not drawn) | inactive |
| Cc1cccc(C)c1NC(=O)c1ccc(F)cc1 | inactive |
| CCOc1ccc(S(=O)(=O)Nc2ccccc2C)c2cccnc12 | inactive |
| O=C(O)c1cc(Br)ccc1N=Cc1nc(-c2ccccc2)oc1O | inactive |
| Cc1[nH]c2ccc(CNC(=O)[C@@H](O)Cc3ccccc3)cc2c1C | inactive |
| CCC(C)(C)C1CCc2c(sc(NC(=O)c3cc(OC)c(OC)c(OC)c3)c2C(N)=O)C1 (stereo not drawn) | inactive |
| Cc1cc(C)c(C#N)c(SCC(=O)c2ccc3c(c2)OCO3)n1 | inactive |
| NC(=O)Cn1cnc2c(cnn2-c2ccc(F)cc2)c1=O | inactive |
| O=C(Nc1nnc(-c2cccs2)o1)c1ccc(S(=O)(=O)N2CCCc3ccccc32)cc1 | inactive |
| CC(=O)Nc1ccc(S(=O)(=O)NCCNc2ccc([N+](=O)[O-])cc2Cl)cc1 | inactive |
| N#Cc1c(SCC(=O)Nc2ccccc2)ncc2cc3ccccc3nc12 | 32% (active) |
| O=C(Nc1ccc([N+](=O)[O-])cc1Cl)c1cccc(Br)c1 | inactive |
| O=c1c2c(nc(SCc3ccc(Cl)cc3)n1-c1ccccc1)CCS2 | 36% (active) |
| CCOc1ccc(Sc2cc(C(=O)NC3CC3)c3ccccc3n2)cc1 | inactive |
| N#Cc1c(NC(=O)CCCC(=O)O)sc2c1CCCC2 | inactive |
| COc1ccc(N2CCN(Cc3nc4c(c(=O)[nH]c(=O)n4C)n3CCCO)CC2)cc1 | inactive |
| O=C(CCn1cnnn1)NCc1cnn2ccccc12 | 30% (active) |
| COc1ccc(-c2csc(/C(C#N)=C\c3cccnc3)n2)cc1 | 31% (active) |
| COc1ccc(C2NC(=O)N(C)C(C)=C2[N+](=O)[O-])cc1 (stereo not drawn) | inactive |
| COCCNC(=O)C1C2C=CC3(CN(Cc4ccccc4Cl)C(=O)C13)O2 (stereo not drawn) | inactive |
| O=C(Nc1nc2c(cc3c4c(cccc42)CC3)s1)c1ccc(S(=O)(=O)N2CCOCC2)cc1 | inactive |

| Structure (SMILES) | inhibition |
| --- | --- |
| COc1cccc(N2CCN(S(=O)(=O)c3ccc4c(c3)c(=O)n(C)c(=O)n4C)CC2)c1 | inactive |
| O=c1nc2cc3[nH]c4c(=O)c5ccccc5c4[nH]c3cc2n1 | 46% (active) |
| O=S(=O)(Nc1ccccc1Br)c1ccccc1 | inactive |
| COc1ccc([N+](=O)[O-])cc1NC(=O)c1ccc(-c2ccccc2)cc1 | inactive |
| Cc1csc(SCC(=O)N2CCC(c3cc(C(C)C)n[nH]3)CC2)n1 | inactive |
| CCOc1ccc(-n2c(C)cc(C(=O)CN3CCC(C)CC3)c2C)cc1 | inactive |
| COc1ccc(Br)cc1C(=O)Nc1cccc(Cl)c1 | inactive |
| O=c1c2c(nc(SCc3ccccc3F)n1-c1ccccc1)CCS2 | inactive |
| Cc1ccc(N(C(=O)c2ccccc2Br)C2C=CS(=O)(=O)C2)cc1C (stereo not drawn) | inactive |
| Cc1nonc1C1CCCN1Cc1cnc(S(=O)(=O)C(C)C)n1Cc1ccccc1F (stereo not drawn) | inactive |
| Cc1cccc(-c2nc(N3CCCC3)c3ccccc3n2)c1 | inactive |
| CC1=NN(Cc2ccccc2)C(=O)/C1=C/c1ccc(N(C)C)cc1 | 44% (active) |
| COc1ccc(N2CN=c3s/c(=C\c4ccccn4)c(=O)n3C2)cc1 | 32% (active) |
| CCOc1ccc(Br)c(/C=C2\C(=O)Nc3ccc(Br)cc32)c1 | 60% (active) |
| COc1ccc(C2=N/C(=C\c3ccc(C(C)C)cc3)C(=O)O2)cc1[N+](=O)[O-] | inactive |
| Cc1cccc2nc(-c3ccco3)c(Nc3ccc(F)cc3)n12 | inactive |
| COc1ccc(CCNS(=O)(=O)c2cccc3cccnc23)cc1OC | inactive |
| O=C(CN1C(=O)CC(c2ccccc2)=Nc2ccccc21)Nc1ccc(Cl)cc1 | inactive |
| COc1ccc(NC(=O)Cn2cnc3scc(-c4ccccc4)c3c2=O)cc1Cl | inactive |
| COc1ccc(NS(=O)(=O)c2ccc(Cl)cc2)cc1 | inactive |
| CC(=O)Nc1ncc2c(n1)CC(c1ccc(F)cc1)CC2=O (stereo not drawn) | inactive |
| O=S(=O)(NCc1ccccc1)N1CCc2[nH]nc(C3CCC3)c2C1 | inactive |

| Structure (SMILES) | inhibition |
| --- | --- |
| Cc1c(F)cccc1NC(=O)C(C)Oc1ccc(Cl)cc1Cl (stereo not drawn) | inactive |
| C=CCNC(=O)c1cc2c(=O)n3cccc(C)c3nc2n1C | inactive |
| CN(C)CC1(O)CCCN(C(=O)c2ccc(-n3ccnc3)cc2)CC1 (stereo not drawn) | inactive |
| COc1ccc(C2CC(c3ccc([N+](=O)[O-])cc3)=NN2)cc1 (stereo not drawn) | 30% (active) |
| CCc1cccc(NS(=O)(=O)c2cc(Br)cc3c2N(C(C)=O)C(C)C3)c1 (stereo not drawn) | inactive |
| Cc1cc(C)c2c(CC(=O)NCc3cccnc3N3CCOCC3)coc2c1 | inactive |
| CC(C)NC(=O)c1cc2cc3ccc(Cl)cc3nc2o1 | inactive |
| O=C(O)c1ccc(C(=O)c2ccc([N+](=O)[O-])cc2)cc1 | inactive |
| O=C(Nc1ncnc2sc3c(c12)CCCC3)c1ccccc1 | inactive |
| COC(=O)CNS(=O)(=O)c1ccc(OC)cc1 | inactive |
| O=[N+]([O-])c1cnc(N2CCN(Cc3ccccc3)CC2)c([N+](=O)[O-])c1 | 30% (active) |
| CCOc1ccc(C(=O)NC2CC(=O)N(c3ccc(OCC)cc3)C2)cc1 (stereo not drawn) | inactive |
| COc1ccc(-c2cc(C(F)(F)F)nc(NCc3cccnc3)n2)cc1 | inactive |
| COc1ccc(-c2cccc(-n3cccn3)c2)cc1C(N)=O | inactive |
| O=C1C(Nc2ccc(Br)cc2)=CC(=NS(=O)(=O)c2cccs2)c2ccccc21 | 79% (active) |
| COc1ccc(Nc2nc(Nc3ccc(OC)cc3)nc(N3CCNCC3)n2)cc1 | 31% (active) |
| CC(C(=O)NC1CC1)N1CCc2[nH]nc(C(c3ccccc3)c3ccccc3)c2C1 (stereo not drawn) | 97% (active) |
| COc1cccc(C(=O)Nc2sc3c(c2C(N)=O)CCCCCC3)c1 | inactive |
| O=C(Nc1cccc([N+](=O)[O-])c1)c1cccc(Cl)c1Cl | inactive |
| Cc1ccc(-c2cc(N3CCN(S(=O)(=O)c4cc(C)c(C)cc4C)CC3)ncn2)cc1 | inactive |
| CC1CN(C2CC(=O)N(c3ccc(Br)cc3Br)C2=O)CC(C)O1 (stereo not drawn) | inactive |
| c1cc(-c2nc3ccncc3[nH]2)ccn1 | inactive |

| Structure (SMILES) | inhibition |
| --- | --- |
| COc1ccc(S(=O)(=O)ON=C2C=CC(=O)C=C2)cc1 | 32% (active) |
| O=C(c1cccc(I)c1)n1nnc2ccccc21 | inactive |
| O=C(C1CCCN(Cc2c[nH]c3ccccc23)C1)N1CCCCCC1 (stereo not drawn) | inactive |
| COC(=O)c1cccc(-c2nccn2CCc2cccc(F)c2)n1 | inactive |
| O=S(=O)(c1ccccc1)N1CCN(c2cc(-c3ccc(F)cc3)ncn2)CC1 | inactive |
| CCOc1ccc(S(=O)(=O)Nc2ccccc2F)c2cccnc12 | inactive |
| CCc1ccc(NC(=O)c2ccc(CN3CCOCC3)cc2)cc1 | inactive |
| O=C1CCC(C(=O)N2CCN(Cc3cccnc3)CC2)CN1CC1CCCCC1 (stereo not drawn) | inactive |
| Cc1cc2c(Nc3cccc(Cl)c3C)ncnc2s1 | inactive |
| CCc1ccc(CNC(=O)c2cc3cc4ccc(OC)cc4nc3o2)cc1 | inactive |
| N#Cc1c(SCC(=O)Nc2ccccn2)nsc1SCC(=O)Nc1ccccn1 | inactive |
| CCNc1nc(NCC)n2c(SCC(=O)c3ccc(C(C)(C)C)cc3)nnc2n1 | 36% (active) |
| COc1ccc(S(=O)(=O)NC(c2ccccc2)c2ccccc2)cc1 | inactive |
| COc1ccccc1C(=O)N/C(=C\c1ccc2c(c1)OCO2)C(N)=O | inactive |
| O=C(NC1CCCCC1)N1CCC(n2cc(-c3ccccn3)nn2)CC1 | inactive |
| Cc1ccnc(CC(C)N(C)C(=O)c2cc(CC(C)C)no2)c1 (stereo not drawn) | inactive |
| O=C(NC(Nc1cccc([N+](=O)[O-])c1)C(Cl)(Cl)Cl)c1ccc(Br)cc1 (stereo not drawn) | inactive |
| Cc1ccc(N2C(=O)CC(Nc3ccc(N4CCOCC4)cc3)C2=O)c(Br)c1 (stereo not drawn) | 56% (active) |
| N#CC(C(=O)Nc1cccc(C(F)(F)F)c1)=C1CCCCCC1 | inactive |
| COc1ccc(S(=O)(=O)Nc2c(C)n(C)n(-c3ccccc3)c2=O)cc1 | inactive |
